PNC assembly inh – High Content Assay for Compounds that inhibit the Assembly of the Perinucleolar Compartment; PC3M PTB-GFP, PNC prevalence imaging, 16 h; active compounds read low; activity change (PNC), negative = inhibition, % at 10 µM; 3.1% of 140,000 active; AID 2417, 2010;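 active = readout at or below -70, meaning at least 70% loss of cells showing the perinucleolar compartment, a nuclear body marking cancer cells; inconclusive = readout between -30 and a set limit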
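Read-out is percentage of cells bearing a perinucleolar compartment, from automated 20x imaging of fixed, Hoechst-stained PC3M PTB-GFP cells. Cells were seeded 4 h, then exposed 16 h to compound (23 nl of library stock) in duplicate plates.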
IMPase cell inh – qHTS Assay for Identifying the Cell-Membrane Permeable IMPase Inhibitors. Inositol monophosphatase 1 (Rattus norvegicus), P97697. CHO-M1 cells, IP1 accumulation, HTRF TR-FRET ratio. inhibition (IP1 accumulation), % at 46.1 µM. 120,000 tested, under 10 active; active = well fitted curve in the direction sought with a large enough effect in the signal ratio, not every such curve was filed as active; inconclusive = small, poorly fitted or top-dose-only effect, or a change in a side signal; inactive = no such curve, though single readings can be large or run the other way; the % refers to the signal ratio;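 also: cells stimulated with carbachol in lithium chloride buffer; higher means more IMPase inhibition seen as more IP1 and lower FRET ratio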
Target sequence (P97697 whole entry, looked up): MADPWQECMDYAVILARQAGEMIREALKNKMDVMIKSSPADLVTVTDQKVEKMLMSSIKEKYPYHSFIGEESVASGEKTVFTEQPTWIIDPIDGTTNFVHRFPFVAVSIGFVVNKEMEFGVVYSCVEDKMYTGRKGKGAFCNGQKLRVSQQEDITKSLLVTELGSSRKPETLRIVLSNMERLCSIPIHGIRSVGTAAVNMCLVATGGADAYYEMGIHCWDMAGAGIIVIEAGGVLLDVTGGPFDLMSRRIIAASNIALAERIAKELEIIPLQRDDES
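In this qHTS, compounds (final up to 46 uM) act on CHO-M1 cells that are then activated through the M1 receptor with carbachol, in pH 7.4 buffer containing 50 mM LiCl, for 30 min. IP1 accumulation is quantified by the IP-One immunoassay.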
IMPase Li inh – qHTS Assay for Identifying the Cell-Membrane Permeable IMPase Inhibitors: Potentiation with Lithium | 0.35% of 210,000 active | Potency, µM (series often up to 59.4 µM), usual class: inhibitors | CHO-M1 cells, IP1 TR-FRET (IP-One), carbachol + lithium; active = well fitted inhibition curve with a large enough effect; inconclusive = small, poorly fitted or top-dose-only effect; inactive = no such curve, though single readings can be large or run the other way;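 also: IP1 builds up when IMPase is blocked and the TR-FRET signal falls; nearly all actives have a fitted effect of over 50% in size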
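Steps: plate 2000 CHO-M1 cells per well and culture 16–30 h; add compound and lithium; incubate 30 min, 37C; add d2-IP1 tracer and Eu cryptate anti-IP1 antibody in lysis buffer; read after 10 min at room temperature.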
ALDH1A1 block – qHTS Assay for Inhibitors of Aldehyde Dehydrogenase 1 (ALDH1A1) | Potency, µM (titrated, usually from 75.3 µM), most hits filed as inhibitors | 7.3% of 220,000 active | Aldehyde dehydrogenase 1A1 (Homo sapiens), P00352 | Purified ALDH1A1, NADH fluorescence, propionaldehyde substrate | AID 1030, 2008
HPGD block – qHTS Assay for Inhibitors of HPGD (15-Hydroxyprostaglandin Dehydrogenase) | 15-hydroxyprostaglandin dehydrogenase [NAD(+)] (Homo sapiens), P15428 | purified HPGD, NADH fluorescence kinetic, PGE2 substrate | Potency, µM, hits mostly inhibitors | 4.3% of 150,000 active | AID 894, 2007
Target sequence (P15428 whole entry, looked up): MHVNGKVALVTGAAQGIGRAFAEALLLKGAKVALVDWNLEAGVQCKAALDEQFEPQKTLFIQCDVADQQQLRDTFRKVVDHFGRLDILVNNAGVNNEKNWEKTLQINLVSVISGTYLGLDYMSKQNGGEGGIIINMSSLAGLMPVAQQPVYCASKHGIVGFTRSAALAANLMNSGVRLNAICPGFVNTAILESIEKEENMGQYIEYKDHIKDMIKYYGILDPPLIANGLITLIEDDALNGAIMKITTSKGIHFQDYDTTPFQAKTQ
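20 nM HPGD preincubated 15 min at room temperature with compound in 50 mM Tris-HCl pH 8, 0.01% Tween 20. Started with 1 mM NAD+ and 30 uM prostaglandin E2; NADH fluorescence (360/450 nm) read 5 times over 30-s intervals, last minus first.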
Large screens that a line does not name were inactive. Sampled rows, rich in hits. Any-hit rate of the full collection: about 11%. Unless noted, calls follow the shape of the dose curve; as a rule, active = well fitted inhibition curve with a large enough effect (not every such curve was filed as active); inconclusive = small, poorly fitted or top-dose-only effect, or another doubt; inactive = no such curve, though single readings can be large or run the other way.

CC1(C)CC(CC(=O)NNc2nc(-c3ccccc3)cs2)C(=O)O1 (configuration not stated)	PNC assembly inh -84 (no result: IMPase cell inh)
Cc1cc(NCc2ccncc2)ccc1Br	ALDH1A1 block 22µM (no result: PNC assembly inh, IMPase cell inh, HPGD block)
O=Cc1cnc(N2CCN(c3ccccc3)CC2)s1	ALDH1A1 block 4µM (no result: PNC assembly inh, IMPase cell inh, HPGD block)
O=C1NCCCN1Cc1ccc(F)cc1Cl	ALDH1A1 block 4.5µM
Cc1c(C(N)=O)sc2ncn(CC(=O)N3CCC(C)CC3)c(=O)c12	PNC assembly inh inconclusive
Cc1ccc(NC(=O)CSc2nnc(-c3n[nH]c4ccccc34)n2-c2ccccc2)c(C)c1	PNC assembly inh inconclusive, ALDH1A1 block 20µM
CC(=O)Nc1ccc(NC(=O)Cn2cnc3c(cnn3C(C)(C)C)c2=O)cc1	PNC assembly inh inconclusive, ALDH1A1 block 15.8µM
O=C(CNC(=S)NC(=O)c1ccc(Cl)cc1)c1ccccc1	IMPase Li inh 10µM, ALDH1A1 block 8.91µM (no result: IMPase cell inh)
c1ccc(Cn2nnc3c(N4CCc5ccccc54)ncnc32)cc1	PNC assembly inh inconclusive, ALDH1A1 block inconclusive, HPGD block inconclusive
COc1ccc(NC2=CC(c3ccc(OC)c(OC)c3)N(c3ccc(OC)cc3)C2=O)cc1 (configuration not stated)	ALDH1A1 block 14µM, HPGD block inconclusive (no result: IMPase cell inh)
CCOC(=O)CSc1nc2sc3c(c2c(=O)n1CC)CCCC3	none (no result: PNC assembly inh, IMPase Li inh, ALDH1A1 block, HPGD block)
Cc1cccc(NC(=O)N2CCN(Cc3ccc(Cl)cc3)CC2)c1	none (no result: PNC assembly inh, IMPase cell inh, HPGD block)
COc1ccc(CNc2ncnc3ccc(-c4ccc(N(C)C)cc4)cc23)c(OC)c1	ALDH1A1 block inconclusive (no result: PNC assembly inh, IMPase cell inh, HPGD block)
COC(=O)[C@H]1C[C@@H]1[C@H](NC(=O)c1ccccc1)c1ccccc1	ALDH1A1 block 8.9µM (no result: IMPase cell inh)
COc1ccc(NC(=O)CSc2nnnn2Cc2ccccc2)cc1	ALDH1A1 block inconclusive (no result: PNC assembly inh, IMPase cell inh, HPGD block)
CCOC(=O)c1ccc(N2N=C(C)/C(=C/C=C/c3ccco3)C2=O)cc1	ALDH1A1 block 0.224µM
CN(Cc1cn(-c2ccccc2)nc1-c1ccc2c(c1)OCO2)Cc1nccn1C	ALDH1A1 block inconclusive (no result: PNC assembly inh, IMPase cell inh, HPGD block)
N#C/C(=C\c1cccc([N+](=O)[O-])c1)C(=O)NCc1cccnc1	HPGD block inconclusive
O=C(COC(=O)C12CC3CC(CC(C3)C1)C2)NC12CC3CC(CC(C3)C1)C2	ALDH1A1 block 14µM
Cc1ccc(S(=O)(=O)NCCc2cccs2)cc1	none (no result: PNC assembly inh, IMPase cell inh, IMPase Li inh, HPGD block)
CC(=O)NC(=S)NNC(=O)COc1ccc([N+](=O)[O-])cc1	ALDH1A1 block 22µM (no result: PNC assembly inh, IMPase cell inh, HPGD block)
COc1ccc(N2C(=O)CC(n3cnc4ccccc43)C2=O)cc1 (configuration not stated)	none
COc1ccc(CC(=O)Nc2cccc(-c3nnc(-c4ccccc4)o3)c2)cc1OC	ALDH1A1 block inconclusive
COc1cc(C(=O)Nc2cccc(-c3nncn3C)c2)cc(OC)c1OC	PNC assembly inh inconclusive
COCCCNCCCOc1ccc(C(C)(C)c2ccccc2)cc1	PNC assembly inh -107, ALDH1A1 block inconclusive (no result: IMPase cell inh)
Cc1ccccc1NC(=O)c1c2c(nc3ccccc13)CCC2	none (no result: PNC assembly inh, IMPase cell inh, HPGD block)
CC(=O)OCC1OC(C#Cc2ccccc2)C=CC1OC(C)=O (configuration not stated)	none (no result: PNC assembly inh, IMPase cell inh, IMPase Li inh, HPGD block)
O=C(CSc1ccc(-c2ccccn2)nn1)NC1CCCCC1	none (no result: PNC assembly inh, IMPase cell inh, HPGD block)
CCN(CC)S(=O)(=O)c1ccc(F)c(C(=O)NCCCN2CCOCC2)c1	PNC assembly inh -117
CCCc1c(C(=O)NNc2ccccc2OC)cnn1-c1ccccc1	ALDH1A1 block 7.9µM (no result: PNC assembly inh, IMPase cell inh, IMPase Li inh, HPGD block)
O=C(O)C1C2C=CC(C2)C1C(=O)NCc1ccccn1 (configuration not stated)	none
S=c1[nH]nc(-c2ccco2)n1/N=C/c1ccccc1Cl	ALDH1A1 block 10µM (no result: IMPase Li inh, HPGD block)
COCCN1CCN(Cc2cn[nH]c2-c2cc3ccccc3o2)CC1	ALDH1A1 block inconclusive (no result: PNC assembly inh, IMPase cell inh, HPGD block)
Cc1nc(NCc2ccccc2)c2nc(-c3ccccc3)n(CCN3CCOCC3)c2n1	ALDH1A1 block inconclusive, HPGD block inconclusive (no result: PNC assembly inh, IMPase cell inh)

Source: PubChem BioAssay (National Center for Advancing Translational Sciences (NCATS))
